HP1b binding inh: blocks HP1-beta chromodomain binding to methylated histone tails; Potency, µM (titrated, usually from 114 µM), without a hit: at the top dose activity change, negative = inhibition, actives largely listed as inhibitors; AlphaScreen HP1-beta / biotin-H3K9me3 peptide binding; AID 540317; 0.56% of 390,000 active; P83916; note: nearly all actives have a fitted effect of over 70% in size
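AlphaScreen: HP1-beta (50 nM) preformed 30 min with biotin-H3(1-18)K9me3 peptide (50 nM) in PBS pH 7.4, 0.01% Tween-20. Compound added for 30 min at RT, then streptavidin donor/nickel chelate acceptor beads (10 ug/mL) for 30 min.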
L3MBTL1 inh: blocks human L3MBTL1. Q9Y468. AlphaScreen L3MBTL1–H3K9me1 peptide binding. Potency, µM (doses to about 57.1 µM), for inactives: at the highest dose activity, negative = inhibition, most hits filed as inhibitors. 0.66% of 230,000 active. AID 485360; note: % is set by controls: 0 for no effect and ±100 for the full control effect; nearly all actives have a fitted effect of over 60% in size
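L3MBTL1 (50 nM) pre-complexed 30 min with biotinylated H3(1-15)K9me1 peptide (75 nM), then compounds added for 30 min at room temperature; AlphaScreen streptavidin donor/nickel chelate acceptor beads (10 ug/mL final) read after 30 min dark incubation.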
Sfp inh: inhibitors of Bacillus subtilis Sfp phosphopantetheinyl transferase; Q9F4F7; Biochemical Sfp PPTase activity, qHTS; Potency, µM, without a hit: largest response in the series, negative = inhibition, actives largely listed as inhibitors; 3.5% of 310,000 active; AID 1490;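 note: the enzyme is Sfp with the accession as filed and its product quenches rhodamine fluorescence; 0% = enzyme reaction without inhibitor and -100% = no enzyme wells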
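Reaction rates are the 30-min fluorescence difference (ex 525, em 598 nm) in wells containing 15 nM Sfp, 5 uM rhodamine-CoA and 12.5 uM BHQ-2-YbbR at pH 7.6 with 10 mM MgCl2.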
BAZ2B inh: BAZ2B (human) inhibition; Q9UIF8; AlphaScreen BAZ2B-H3K14Ac peptide displacement; Potency, µM (doses to about 114 µM), inactives show at the highest dose activity change, negative = inhibition, hits mostly inhibitors; 4.4% of 360,000 active; note: % is set by controls: 0 for no effect and ±100 for the full control effect; nearly all actives have a fitted effect of over 60% in size
Target sequence (Q9UIF8 whole entry, looked up): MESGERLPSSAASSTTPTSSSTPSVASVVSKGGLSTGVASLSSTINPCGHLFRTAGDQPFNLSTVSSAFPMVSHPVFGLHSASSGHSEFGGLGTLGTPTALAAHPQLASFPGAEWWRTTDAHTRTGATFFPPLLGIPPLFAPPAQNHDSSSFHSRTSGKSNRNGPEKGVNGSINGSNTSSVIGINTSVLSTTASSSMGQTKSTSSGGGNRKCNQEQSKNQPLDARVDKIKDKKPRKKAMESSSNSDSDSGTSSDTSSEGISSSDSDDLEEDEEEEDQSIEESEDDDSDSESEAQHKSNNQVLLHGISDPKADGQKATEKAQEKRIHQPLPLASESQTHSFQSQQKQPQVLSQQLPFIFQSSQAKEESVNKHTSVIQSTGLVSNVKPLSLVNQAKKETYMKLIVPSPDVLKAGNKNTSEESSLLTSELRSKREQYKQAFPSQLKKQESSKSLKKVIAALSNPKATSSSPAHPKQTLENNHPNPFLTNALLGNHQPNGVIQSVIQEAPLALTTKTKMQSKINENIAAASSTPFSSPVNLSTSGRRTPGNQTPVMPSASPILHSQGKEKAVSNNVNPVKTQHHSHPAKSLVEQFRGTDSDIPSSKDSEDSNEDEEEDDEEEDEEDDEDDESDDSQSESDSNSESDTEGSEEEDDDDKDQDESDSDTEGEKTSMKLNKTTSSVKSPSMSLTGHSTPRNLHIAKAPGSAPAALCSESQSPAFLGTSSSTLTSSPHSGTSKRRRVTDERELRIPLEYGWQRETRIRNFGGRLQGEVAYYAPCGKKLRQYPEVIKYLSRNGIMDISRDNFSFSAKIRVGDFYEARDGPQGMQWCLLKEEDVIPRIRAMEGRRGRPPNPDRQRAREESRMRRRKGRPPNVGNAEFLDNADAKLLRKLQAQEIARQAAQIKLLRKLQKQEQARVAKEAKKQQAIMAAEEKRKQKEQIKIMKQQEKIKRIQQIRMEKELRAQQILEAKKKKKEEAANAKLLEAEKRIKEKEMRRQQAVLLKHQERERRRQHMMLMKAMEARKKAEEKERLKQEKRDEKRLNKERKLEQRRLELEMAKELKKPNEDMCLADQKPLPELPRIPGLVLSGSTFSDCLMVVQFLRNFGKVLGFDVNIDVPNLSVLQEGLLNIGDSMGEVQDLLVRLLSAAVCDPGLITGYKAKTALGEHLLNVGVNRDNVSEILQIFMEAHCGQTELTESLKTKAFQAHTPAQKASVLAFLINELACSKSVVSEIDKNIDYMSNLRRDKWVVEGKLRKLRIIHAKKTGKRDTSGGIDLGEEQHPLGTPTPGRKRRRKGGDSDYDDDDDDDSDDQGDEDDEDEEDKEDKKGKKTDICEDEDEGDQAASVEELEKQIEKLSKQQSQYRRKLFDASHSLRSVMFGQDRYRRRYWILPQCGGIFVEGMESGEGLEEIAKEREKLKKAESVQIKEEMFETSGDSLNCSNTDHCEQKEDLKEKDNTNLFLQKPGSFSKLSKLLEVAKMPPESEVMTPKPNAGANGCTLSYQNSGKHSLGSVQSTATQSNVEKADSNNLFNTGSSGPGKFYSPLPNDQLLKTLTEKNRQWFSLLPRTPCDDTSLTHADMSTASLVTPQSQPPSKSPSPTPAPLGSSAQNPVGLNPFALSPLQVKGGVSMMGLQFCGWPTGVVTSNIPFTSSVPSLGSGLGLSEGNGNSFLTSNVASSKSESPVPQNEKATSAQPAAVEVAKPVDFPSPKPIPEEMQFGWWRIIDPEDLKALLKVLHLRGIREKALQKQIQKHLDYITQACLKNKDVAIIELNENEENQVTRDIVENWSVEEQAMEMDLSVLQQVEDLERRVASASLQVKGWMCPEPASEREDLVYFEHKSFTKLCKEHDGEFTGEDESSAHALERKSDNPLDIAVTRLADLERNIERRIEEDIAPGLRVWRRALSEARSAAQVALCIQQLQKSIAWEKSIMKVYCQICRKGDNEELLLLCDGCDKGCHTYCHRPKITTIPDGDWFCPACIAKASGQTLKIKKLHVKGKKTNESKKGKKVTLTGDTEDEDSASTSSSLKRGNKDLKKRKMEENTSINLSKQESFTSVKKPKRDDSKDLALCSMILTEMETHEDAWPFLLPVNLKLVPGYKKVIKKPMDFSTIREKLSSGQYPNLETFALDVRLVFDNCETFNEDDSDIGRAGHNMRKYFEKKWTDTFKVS
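Compounds, titrated to a top concentration of 110 uM, were incubated 30 min at room temperature with preformed BAZ2B/acetyl-K14 H3 peptide complex (50 nM each). Proximity signal was measured by AlphaScreen after 20 min with beads.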
G9a block: inhibitors of human histone lysine methyltransferase G9a; Q96KQ7; G9a H3K9 monomethylation, AlphaScreen, 2 h; Potency, µM (top dose mostly 102 µM), without a hit: at the highest dose activity, negative = inhibition, most hits filed as inhibitors; 8.8% of 350,000 active; note: % is set by controls: 0 for no effect and ±100 for the full control effect; nearly all actives have a fitted effect of over 75% in size
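AlphaScreen detection with an anti-monomethyl H3K9 antibody quantified product after a 2 h room-temperature reaction containing 500 nM biotinylated H3K9 peptide, 20 µM SAM and 20 nM enzyme, which had been preincubated 15 min with compound.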
JMJD2A Tudor: JMJD2A Tudor domain (human) inhibition; AlphaScreen JMJD2A-Tudor / H3K4me3 peptide binding; Potency, µM (doses to about 114 µM), for inactives: at the top dose activity change, negative = inhibition, actives largely listed as inhibitors; 4.4% of 390,000 active; AID 504339; note: % is set by controls: 0 for no effect and ±100 for the full control effect; nearly all actives have a fitted effect of over 50% in size
The depositor's hits bear a star; [ ] = dose if it differs, or a comment. Compounds with a hit are over-represented: about 12% of the library has one in this group of screens. Calls come from the whole dose curve; as a rule, active = well fitted curve in the direction sought with a large enough effect; inconclusive = small, poorly fitted or top-dose-only effect, or another doubt; inactive = no such curve, though single readings can be large; an effect the other way counts as inactive or inconclusive. Potency is the fitted concentration of half-maximal effect.

How did COc1ccc(OC)c(C2/C(=C(/O)c3cnn(-c4ccccc4)c3C)C(=O)C(=O)N2CCN(C)C)c1 (stereo not given) do in these assays?
HP1b binding inh: 25%; Sfp inh: 0%; BAZ2B inh: 50µM*; G9a block: inconclusive; JMJD2A Tudor: -4%

How did CC(=O)Nc1cccc(C(=O)Nc2cccc(S(=O)(=O)NCc3ccco3)c2)c1 do in these assays?
HP1b binding inh: 0%; L3MBTL1 inh: -2%; BAZ2B inh: -11%; G9a block: 27%[59 µM]; JMJD2A Tudor: -35%

What do the screens show for `COc1ccc(C2NC(=S)NC(C)=C2C(=O)N2CCOCC2)cc1` (stereo not given)?
HP1b binding inh: 41%; Sfp inh: inconclusive; BAZ2B inh: 5%; G9a block: 40µM*; JMJD2A Tudor: 2%

How did Cc1cc(C)c(NC(=O)c2cc(S(=O)(=O)N3CCC4(CC3)OCCO4)ccc2F)c(C)c1 do in these assays?
HP1b binding inh: -4%; BAZ2B inh: 6%; G9a block: 12%[59 µM]; JMJD2A Tudor: -14%

How did COc1cccc(N2CCN(Cc3nc(N)nc(Nc4ccccc4OC)n3)CC2)c1 do in these assays?
HP1b binding inh: 18%; L3MBTL1 inh: -13%; Sfp inh: -13%; BAZ2B inh: 50µM*; G9a block: -5%[59 µM]; JMJD2A Tudor: -27%[57.1 µM]

Results for C=CCn1c(C)cc(C(=O)COc2ncnc3sccc23)c1C ?
HP1b binding inh: 6%; L3MBTL1 inh: -3%; Sfp inh: -19%; BAZ2B inh: -1%; G9a block: inconclusive; JMJD2A Tudor: -23%

Results for Cc1ccc(S(=O)(=O)N2CCOC23CCN(C(=O)C(=O)NCCC(C)C)CC3)cc1 ?
HP1b binding inh: 1%; L3MBTL1 inh: -1%; BAZ2B inh: 4%; G9a block: -28%; JMJD2A Tudor: -10%

Results for CN(CC(=O)Nc1ccccc1C(=O)Nc1ccccc1)C1CCCCC1 ?
HP1b binding inh: 36%; L3MBTL1 inh: 3%; JMJD2A Tudor: -1%

How did C=C(C)C(O)/C=C/c1ccc(Br)cc1 (stereo not given) do in these assays?
Sfp inh: 22%

Results for COc1ccc(NC(=S)NC(=O)c2csnn2)cc1 ?
HP1b binding inh: 25%; L3MBTL1 inh: -7%; Sfp inh: -25%; BAZ2B inh: -27%; G9a block: 32µM*; JMJD2A Tudor: -9%

Results for O=C(c1cc(COc2ccc(F)cc2F)on1)N1CC2C[C@@H]3CC1C[C@H](C2)C3 ?
HP1b binding inh: 90%; Sfp inh: -2%; BAZ2B inh: -2%; G9a block: -2%; JMJD2A Tudor: 9%

Results for C1=CC2c3ccccc3NC(c3ccncc3)C2C1 (stereo not given) ?
HP1b binding inh: inconclusive; L3MBTL1 inh: inconclusive; Sfp inh: 32µM*; BAZ2B inh: inconclusive; G9a block: 1.6µM*; JMJD2A Tudor: 45µM*

What do the screens show for `O=C(Cc1cccc2ccccc12)Nc1ccc(N2CCOCC2)cc1`?
HP1b binding inh: 21%; L3MBTL1 inh: -16%; Sfp inh: -2%; BAZ2B inh: 50µM*; JMJD2A Tudor: -9%

Results for CC(C)CCN1NC2(CCCC(C)C2)NC1=S (stereo not given) ?
HP1b binding inh: 34%; L3MBTL1 inh: 1%; Sfp inh: 71µM*; BAZ2B inh: -17%; G9a block: 22µM*; JMJD2A Tudor: -5%

What do the screens show for `COc1cccc(C2C(C(=O)c3sc(C)nc3C)=C(O)C(=O)N2CCN2CCOCC2)c1OC` (stereo not given)?
HP1b binding inh: 22%; L3MBTL1 inh: 6%; Sfp inh: -6%; BAZ2B inh: inconclusive; G9a block: inconclusive; JMJD2A Tudor: -13%

Results for CC1=C(C(=O)Nc2ccccc2)C(c2ccccn2)n2nc(SCc3ccccc3)nc2N1 (stereo not given) ?
HP1b binding inh: 27%; BAZ2B inh: -6%; G9a block: inconclusive; JMJD2A Tudor: -17%

Results for O=C(N/N=C/c1cccc([N+](=O)[O-])c1O)C(O)(c1ccccc1)c1ccccc1 ?
HP1b binding inh: 36%; L3MBTL1 inh: 17%; Sfp inh: inconclusive; BAZ2B inh: -28%; JMJD2A Tudor: inconclusive

How did COc1ccccc1Nc1nc(N)nc(CN2CCN(c3ccccc3)CC2)n1 do in these assays?
HP1b binding inh: -1%; Sfp inh: -11%; BAZ2B inh: 50µM*; G9a block: inconclusive; JMJD2A Tudor: 56µM*

How did COc1cccc(CNS(=O)(=O)c2c(C(=O)N3CCCCC3)c(C)n(C)c2C)c1 do in these assays?
HP1b binding inh: 63%; Sfp inh: 9%; BAZ2B inh: -17%[57.1 µM]; G9a block: 7%; JMJD2A Tudor: -15%

Results for CCOc1ccccc1CN(Cc1ccco1)S(=O)(=O)c1ccc(-n2cnnn2)c(OC)c1 ?
HP1b binding inh: -1%; L3MBTL1 inh: 1%; Sfp inh: 9%; BAZ2B inh: -2%; G9a block: 8.9µM*; JMJD2A Tudor: -33%

How did COc1ccc(CN2CCN(c3ncnc4scc(-c5ccc(F)cc5)c34)CC2)cc1 do in these assays?
HP1b binding inh: inconclusive; Sfp inh: -14%; BAZ2B inh: inconclusive; G9a block: 15%[2.33 µM]; JMJD2A Tudor: inconclusive

How did Cc1ccn2cc(-c3cccc(S(=O)(=O)N4CCCC4)c3)nc2c1 do in these assays?
HP1b binding inh: 24%; Sfp inh: 7%; BAZ2B inh: -22%[57.1 µM]; G9a block: 1%; JMJD2A Tudor: -19%

What do the screens show for `Cc1cn(CCC(=O)Nc2ccc(N3CCOCC3)cc2)c2ccccc12`?
HP1b binding inh: -10%; L3MBTL1 inh: -28%; Sfp inh: -3%; BAZ2B inh: inconclusive; G9a block: 45µM*; JMJD2A Tudor: inconclusive

Results for Cc1ccc(-c2nc(NC(=O)CSc3nnc4scc(-c5ccccc5)n34)ns2)cc1 ?
HP1b binding inh: 38%; Sfp inh: 35µM*; BAZ2B inh: inconclusive; G9a block: inconclusive; JMJD2A Tudor: inconclusive

Results for COc1cc2c(cc1OC)CN(Cc1ccc(OC)c(C)c1OC)CC2 ?
HP1b binding inh: -56%; L3MBTL1 inh: 2%; Sfp inh: 0%; BAZ2B inh: 50µM*; G9a block: inconclusive; JMJD2A Tudor: 1.6µM*

How did COc1ccc(S(=O)(=O)n2oc(=O)cc2-c2ccccc2)cc1OC do in these assays?
HP1b binding inh: 4%; Sfp inh: -25%; BAZ2B inh: 56µM*; G9a block: inconclusive; JMJD2A Tudor: 35µM*

How did Fc1ccc(-n2c(-c3cc(C4CC4)[nH]n3)n[nH]c2=S)cc1Cl do in these assays?
HP1b binding inh: 11%; Sfp inh: inconclusive; BAZ2B inh: inconclusive; G9a block: 1.6µM*; JMJD2A Tudor: 79µM*

How did COc1ccc(OCC(=O)Nc2ccc(S(=O)(=O)N3CCOCC3)cc2)cc1 do in these assays?
HP1b binding inh: 24%; Sfp inh: 11%; BAZ2B inh: -2%; G9a block: 3%[12.7 µM]; JMJD2A Tudor: -11%

What do the screens show for `O=C(Oc1ccc(N(C(=O)c2ccncc2)S(=O)(=O)c2ccc(Cl)cc2)cc1)c1ccncc1`?
HP1b binding inh: 36%; L3MBTL1 inh: 5%; Sfp inh: 12%; BAZ2B inh: -13%; G9a block: 50µM*; JMJD2A Tudor: -33%

Source: PubChem BioAssay
